Screening data as filed in PubChem BioAssay.
Sampled rows, rich in hits. Any-hit rate of the full collection: about 21%.
CHX counter – affects cycloheximide protein synthesis inhibition readout, counter-screen; 300,000 tested, 12% active; cell reporter, cycloheximide protein synthesis inhibition counterscreen; AID 2314; max response, %; in the data active means max response mostly above about 13%, no sharp cut-off; inactive means mostly below about 14%; further: read at 38.3 µM for the half of the compounds with a filed dose; 0% is about no effect
NS1 inh – blocks influenza NS1 protein function | Potency, µM (series often up to 46.1 µM), for inactives: at the highest dose activity, positive = more growth | 270,000 tested, 0.4% active; further: potency means the concentration at half of the fitted maximal effect; actives are rising curves; nearly all actives have a fitted effect of over 50% in size
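Read-out: OD600 growth recovery of NS1-expressing budding yeast. Cells grown overnight at 30C in -URA glucose medium, washed, resuspended and diluted 1:100 in 2% galactose assay medium, pH 6.0. Same strain lacking NS1 served as positive control.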
Pf growth 48h – P. falciparum growth inhibition at 48 hours (one generation); P. falciparum luciferase growth in erythrocytes, 48 h; Potency, µM (titrated, usually from 28.7 µM), for the others: top-dose activity change, negative = inhibition, usual class: inhibitors; 310,000 tested, 5.9% active; AID 504832; active means well fitted inhibition curve with a large enough effect; inconclusive means small, poorly fitted or top-dose-only effect, or another doubt; inactive means no such curve, though single readings can be large or run the other way; further: potency means the concentration at half of the fitted maximal effect; on the % scale 0 is the no-effect control and ±100 the full control effect
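First compound was added to culture medium, then infected red cells at 0.1% parasitemia and 2% hematocrit (final). After incubation at 37 C under 5% CO2, luciferase detection reagent was dispensed and light output recorded.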
Pf growth 96h – P. falciparum growth inhibition at 96 hour, primary screen for plastid delayed-death inhibitors; P. falciparum luciferase reporter growth, 96 h; Potency, µM (doses to about 28.7 µM), inactives show top-dose activity change, negative = inhibition, usual class: inhibitors; 320,000 tested, 6.9% active; AID 504834; active means well fitted inhibition curve with a large enough effect; inconclusive means small, poorly fitted or top-dose-only effect, or another doubt; inactive means no such curve, though single readings can be large or run the other way; further: potency means the concentration at half of the fitted maximal effect; on the % scale 0 is the no-effect control and ±100 the full control effect
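Erythrocytes infected with luciferase-expressing P. falciparum were dispensed at 2% hematocrit and 0.05% parasitemia (final), then incubated with compounds 96 hours at 37 C in 5% CO2. Luminescence after detection reagent addition reported growth.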
SARS PLpro yeast – SARS-CoV PLP inhibition in yeast. S. cerevisiae expressing SARS-CoV PLpro, growth rescue. Potency, µM (top dose mostly 32.9 µM), for inactives: top-dose activity, positive = growth rescue, usual class: activators. 330,000 tested, 0.19% active. AID 485353; further: potency means the concentration at half of the fitted maximal effect; 0% is about no effect; nearly all actives have a fitted effect of over 55% in size
Shiga inhibitor – blocks Shiga toxin action in Vero cells; Vero cells, Shiga toxin protein synthesis inhibition reporter; inhibition, % at 38.7 µM; 290,000 tested, 9.2% active; in the data active means inhibition mostly above about 28%, no sharp cut-off; inactive means mostly below about 43%; further: 0% is about no effect
* marks the source's active call; other numbers are inactive results; i = inactive; ? = inconclusive; nt = not tested or not shown; ! = repeats disagree; [ ] = remark or other dose. Unless noted, the call rests on the fitted dose curve.

SMILES	CHX counter	NS1 inh	Pf growth 48h	Pf growth 96h	SARS PLpro yeast	Shiga inhibitor
O=C(Cc1ccccc1)Nc1ccccc1C(=O)O	35*	-5%	nt	-12%	5%	76*
COc1ccc(NC(=O)c2cccc(NC(=O)C(C)C)c2)c([N+](=O)[O-])c1	22*	0%	70%	?	-1%	22*
COc1ccc(C(=O)Nc2cc(OCc3ccccc3)c(Cl)cc2Cl)cc1	1	10%	53%	61%	2%	5
COc1cnn(-c2ccc(C)cc2)c(=O)c1Br	39*	nt	125%	404%	4%	61
CCCn1c(=O)c(-c2nc3ccccc3[nH]2)c(O)c2ccccc21	15	nt	-18%	-30%	-6%	6
CC(=O)N1CCN(C(=O)C(Cc2c[nH]c3ccccc23)NC(=O)c2ccccc2Cl)CC1 (configuration not stated)	-3	-7%	-14%	-22%	7%	24
CC(C)=CCNc1ncnc2c1c(C#N)cn2[C@H]1O[C@@H](CO)[C@@H](O)[C@@H]1O	nt	-3%	nt	nt	nt	nt
O=C(Cc1ccccc1F)c1ccc(O)cc1O	10	-33%	6%	?	2%	21
Cc1cc(C)cc(OCC(=O)O/N=C(\N)c2ccccc2Cl)c1	16	-9%	3%	15%	-6%	32
O=C(Nc1cccc(Cl)c1)N(Cc1nc2ccccc2c(=O)[nH]1)Cc1cccs1	8	-1%	7.4µM*	?	19%	-4
Cc1ccc(-c2cc(C(=O)NCc3ccco3)no2)cc1	28*	?	88%	-13%	-1%	43*
NS(=O)(=O)c1cccc(NC(=O)COC(=O)CCCc2c[nH]c3ccccc23)c1	10	nt	1%	1%	0%	11
Cc1ccc(C(=O)Nc2ccc3cn[nH]c3c2)cc1S(=O)(=O)N1CCOCC1	21*	3%	?	?	1%	49*
COc1cc2cc(CN(Cc3cccs3)C(=S)Nc3ccccc3)c(=O)[nH]c2cc1OC	-1	27%	12µM*	-1%	7%	-10
COc1ccc(C)c2sc(NC(=O)CCS(=O)(=O)c3ccccc3)nc12	2	7%	-21%	5.2µM*	0%	12
COc1ccc(C(CNC(=O)COc2ccccc2)N2CCCCC2)cc1 (configuration not stated)	nt	nt	?	15µM*	11%	nt
COc1cccc(/C=N/Nc2nc(C)cc(=O)[nH]2)c1OC	21*	4%	48%	-5%	-2%	45*
Cc1nnc(NC(=O)C2CSC3(C)CCC(=O)N23)s1 (configuration not stated)	nt	nt	-1%	?	0%	nt
CN1[C@@H]2CC[C@H]1CC(OC(=O)c1c[nH]c3ccccc13)C2 (some centres not stated)	-1	nt	nt	nt	nt	-12
CSc1ncccc1C(=O)Nc1ccc(OC(F)(F)F)cc1	13*	nt	10%	42%	-2%	15
Cc1cc(NC(=O)CSc2ccccn2)cc(NC(=O)CSc2ccccn2)c1	-2	-8%	-19%	29%	-1%	-7
Cc1cc(=O)[nH]c(Nc2ccc(C(=O)OC(C)C)cc2)n1	-2	-8%	?	2.6µM*	-7%	-3
CCCn1c(SCC(=O)Nc2cccc(S(=O)(=O)N(C)C)c2)nc2ccccc2c1=O	-2	9%	?	?	0%	-1
O=C(CSCc1c(Cl)cccc1Cl)Nc1nccs1	42	9%	26%	?	13%	109*
Cc1cc(-c2ccco2)n(CC(=O)O)n1	5	-3%	25%	6.6µM*	9%	-8
SMILES	CHX counter	NS1 inh	Pf growth 48h	Pf growth 96h	SARS PLpro yeast	Shiga inhibitor
Cc1ccccc1C(=O)NCC(=O)Nc1ccc(C)c(S(=O)(=O)N2CCCCCC2)c1	10	-6%	-7%	?	-2%	0
COc1ccc(C(CCNCc2ccc(N(C)C)cc2)C(C)C)cc1 (configuration not stated)	-1	-2%	9.3µM*	7.4µM*	0%	-14
COc1cccc(CN(C(=O)c2cc3ccccc3oc2=O)C2CC2)c1	26*	-17%	-27%	nt	-1%	78*
Cc1ccc(-c2cc(C(=O)NC3CCCC3)no2)cc1	37*	-31%	108%	34%	-1%	92*
COc1ccc(CNc2ncc(-c3ccc(F)cc3)n2C)c2ccccc12	-2	-10%	?	10µM*	1%	-3
Cc1ccc(C(O)(c2ccc(C)c(C)c2)C2CN3CCC2CC3)cc1C (configuration not stated)	-7	-2%	4%[0.00184 µM]	?	1%	-13
Cc1ccc(O)c(CNc2cccc3cccnc23)c1	5	-40%	?	?	-5%	32
CCOc1ccc(NC(=O)CCCn2nc(C)c3c(C)n(-c4ccccc4)nc3c2=O)cc1	-3	-3%	?	12µM*	4%	-2
CN1c2ccc([N+](=O)[O-])cc2CC2(C(=O)NC(=O)NC2=O)C1c1ccccc1 (configuration not stated)	-2	23%	?	?	17%	-4
CC(O)(c1ccc(Cl)cc1)c1ccc(Cl)cc1	3	nt	nt	nt	nt	7
COc1ccc(NC(=O)c2cccc(Cn3cc(Br)cn3)c2)cn1	4	-41%	?	31%	-5%	15
O=C(NCCc1ccccc1)c1cnc2n(c1=O)CCS2	34*	nt	176%	0%	2%	111*
Cc1cc(C)c(Cn2cnc(-c3ccc([N+](=O)[O-])cc3)c2)c(C)c1	-1	-3%	?	?	5%	12
CC(C)CC(NC(=O)C1CCC(C)CC1)C(=O)Nc1ccc2c(c1)OCCO2 (configuration not stated)	44*	20%	nt	-5%	-7%	122*
CN(C(=O)c1nn(C)c2c1CSc1ccccc1-2)c1ccc(F)cc1	-2	-23%	25%	-1%	-28%	-3
Cc1ccc(NC(=O)CC(=O)c2ccccc2)cc1C	34*	10%	69%	38%	-1%	101*
NC(=S)Nc1cccc2[nH]ccc12	-9	nt	48%	34%	1%	-6
CCOc1ccc(S(=O)(=O)N2CCCC(C(=O)N3CCN(CC)CC3)C2)cc1Cl (configuration not stated)	-6	-4%	5%	17%	0%	-9
CCc1nnc2n1N=C(c1cccc([N+](=O)[O-])c1)CS2	-1	7%	13%	9%	-1%	-10
CC(C)C[C@@H](CO)N(Cc1ccccc1)S(=O)(=O)N(Cc1ccccc1)[C@@H](CO)CC(C)C	nt	nt	7.4µM*	2.6µM*	2%	nt
C=C(C)CNC(=S)NNC(=O)CCn1c2ccc(Cl)cc2c2cc(Cl)ccc21	0	24%	2.3µM*	45%	?	11
CC1CCC(N(CCCN)Cc2ccco2)CC1C (configuration not stated)	-3	nt	2%[5.75 µM]	-16%[5.75 µM]	-1%	-7
CCOC(=O)c1c(CN2CCN(CCO)CC2)n(-c2ccccc2)c2cc(Br)c(O)cc12	-4	-2%	2.1µM*	1.7µM*	0%	-22
Cc1nc(/C(N)=N/OC(=O)c2ccc(Cl)cc2)c(C(F)(F)F)o1	46*	-37%	38%	44%	-1%	46*
